# According to PubChem BioAssay (NCI):
# This is part of a sample that, as a whole, favours compounds with a hit. Of some 83,000 tested, about 20% had one in any assay.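 Cell lines were cultured in 96-well plates, exposed to a single compound concentration, and assessed for percent growth 48 hours later.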 A number with no mark means an inactive call. Active and inactive are the calls of the source. How the source made its calls: active means growth percent below 10; inactive means the rest.
# Experiments:
# Test in all cases: NCI-60 one-dose screen, 48 h (100 = growth as untreated, 0 = no growth, -100 = all killed)
# Settings in all cases: 10 µM unless noted
# NCI-H23 lung = tested on: NCI-H23 lung
# NCI-H226 lung = tested on: NCI-H226 lung
# NCI-H322M lung = tested on: NCI-H322M lung
# HOP-62 NSCLC = tested on: HOP-62 NSCLC
# NCI-H460 lung = tested on: NCI-H460 lung
# HOP-92 NSCLC = tested on: HOP-92 NSCLC
# NCI-H522 lung = tested on: NCI-H522 lung
# A549/ATCC NSCLC = tested on: A549/ATCC NSCLC
# 786-0 renal = tested on: 786-0 renal
# COLO 205 colon = tested on: COLO 205 colon
# DU-145 prostate = tested on: DU-145 prostate
# K-562 leukemia = tested on: K-562 leukemia
# MALME-3M melanoma = tested on: MALME-3M melanoma
# MDA-MB-231 breast = tested on: MDA-MB-231 breast
# RXF 393 renal = tested on: RXF 393 renal
# SF-268 CNS = tested on: SF-268 CNS
# SF-295 CNS = tested on: SF-295 CNS
# UACC-257 melanoma = tested on: UACC-257 melanoma
# M14 melanoma = tested on: M14 melanoma
Compound,growth (NCI-H23 lung),growth (NCI-H226 lung),growth (NCI-H322M lung),growth (HOP-62 NSCLC),growth (NCI-H460 lung),growth (HOP-92 NSCLC),growth (NCI-H522 lung),growth (A549/ATCC NSCLC),growth (786-0 renal),growth (COLO 205 colon),growth (DU-145 prostate),growth (K-562 leukemia),growth (MALME-3M melanoma),growth (MDA-MB-231 breast),growth (RXF 393 renal),growth (SF-268 CNS),growth (SF-295 CNS),growth (UACC-257 melanoma),growth (M14 melanoma)
Oc1c(Cl)cc(Cl)cc1CNc1nccnn1,102%,92%,99.3%,103%,109%,101%,105%,102%,111%,100%,101%,125%,93.9%,104%,108%,96.6%,101%,105%,91.9%
COc1ccccc1-c1ccc2c(N)c(C(=O)c3ccc4c(c3)OCO4)sc2n1,82.1%,96.7%,94.7%,73.3%,60.2%,67.8%,18.6%,46.1%,86%,89.1%,90.5%,14.4%,48.2%,51.8%,75.3%,84.3%,63.9%,81.4%,46.6%
O=c1ccc2cc3ccccc3cc2[nH]1,93.1%,94%,114%,95.4%,93.8%,84.8%,98.8%,102%,103%,121%,100%,57.6%,112%,101%,93.7%,75.5%,95.4%,96.5%,101%
O=C(O)c1ccc(=O)[nH]n1,103%,107%,117%,111%,112%,87.9%,106%,116%,116%,111%,135%,102%,120%,103%,122%,125%,109%,105%,107%
COc1ccc(CNc2nccnn2)cc1,94.6%,92%,103%,98.6%,106%,108%,85.4%,96.9%,107%,95%,112%,96.2%,100%,106%,88.1%,103%,101%,107%,96%
Cn1cc(-c2nc(-c3c[nH]c4ccccc34)cs2)c2cccnc21,49.6%,65.9%,58.9%,33.3%,16.8%,30.4%,-3.47% (active),34.2%,64.9%,-2.81% (active),31.6%,18%,54.7%,30.6%,27.9%,52.4%,11.5%,61.5%,19.6%
COc1ccc(C2CC(=O)Nc3c2c(C)nn3-c2nc3ccccc3[nH]2)cc1 (centres undefined),99.1%,101%,53.9%,116%,20.8%,89.1%,98.2%,97.4%,106%,129%,89.1%,-33.9% (active),28.8%,109%,101%,47.9%,85.9%,111%,84.5%
COc1ccc2nc3cc(Cl)ccc3c(N3CCN(c4nccc(Nc5ccc(Cl)cc5)n4)CC3)c2c1,86.4%,99.8%,97.5%,88.1%,67%,34.8%,51.8%,76.4%,42.2%,95.7%,75.5%,10.8%,120%,60.3%,53.1%,53.7%,84.1%,88.7%,43.4%
COc1ccc(-c2cc(=O)[nH]c3c(OC)c4ccccc4c(OC)c23)cc1,19.2%,39.9%,41.8%,36.8%,8.71% (active),73.9%,-17.2% (active),23.6%,34.5%,-58.8% (active),2.29% (active),8.05% (active),51.3%,35.6%,9.4% (active),34.8%,8.09% (active),73.8%,1.54% (active)
O=C(NCc1cccc(C(F)(F)F)c1)[C@H](CCC(=O)N1CCN(C2CCCCC2)CC1)N1C(=O)[C@@H](N2C(=O)OC[C@@H]2c2ccccc2)[C@H]1/C(Cl)=C/c1ccccc1,68.4%,73.2%,36.4%,55.6%,47.8%,32.6%,33.7%,37.7%,49.9%,40.7%,60.7%,31.5%,47.8%,33.1%,52.2%,31%,46.5%,24.9%,37.9%
O=C(Nc1cccc2[nH]c(C(F)(F)F)nc12)c1ccc(Br)cc1F,1.94% (active),36.4%,57%,45.3%,15.1%,-14.9% (active),-7.83% (active),16.7%,35.8%,26%,46.8%,13%,17.9%,30.7%,51.8%,29.1%,35.3%,40.1%,48.7%
CNc1nc(C)c(-c2nc(Nc3cccc(S(N)(=O)=O)c3)ncc2F)s1,-18.8% (active),7.23% (active),3.99% (active),3.17% (active),4.4% (active),38.2%,-11.7% (active),3.85% (active),2.98% (active),-66.1% (active),10.9%,4.89% (active),-31.4% (active),3.09% (active),-50% (active),-12.7% (active),6.78% (active),-16.4% (active),-3.19% (active)
COC(=O)C12C3C(=O)N(c4ccc(OC)cc4)C(=O)C3C(c3cn(-c4ccccc4)nc3C)N1[C@H](c1cn(-c3ccccc3)nc1C)[C@@H]1C(=O)N(c3ccc(OC)cc3)C(=O)[C@@H]12 (some centres undefined),103%,99.7%,112%,116%,99.8%,97.4%,91.2%,100%,102%,112%,109%,92.3%,108%,108%,102%,104%,91.8%,98%,105%
C=C1CC[C@@H]2[C@](C)(COC(C)=O)[C@H](OC(C)=O)CC[C@@]2(C)[C@@H]1CC(Nc1ccc(S(=O)(=O)Nc2nc(C)cc(C)n2)cc1)C1=CCOC1=O (some centres undefined),84.3%,86.7%,97.2%,103%,90.3%,90.1%,22%,65.3%,103%,77%,82.3%,19.1%,96.3%,107%,85.1%,93.3%,97%,67.9%,63.8%
Cn1c(=O)c2c(ncn2CC[N+](C)(C)C)n(C)c1=O,99.9%,93.2%,101%,92%,109%,110%,80.7%,91.7%,108%,103%,104%,92.1%,105%,104%,111%,98.6%,103%,94.4%,103%
COc1cc(-c2c3c(nc4c2c(C)nn4-c2ccccc2)-c2ccccc2C(=O)C3=O)cc(OC)c1OC,76.6%,99.7%,104%,107%,77.4%,83.7%,84.4%,80.6%,97.8%,69.7%,92.2%,76.9%,72.4%,70.9%,83.3%,78.9%,107%,64.1%,90%
